Data taken from ChEMBL document CHEMBL1157539, “Thousands of chemical starting points for antimalarial lead identification” (Nature, 2010).

What was measured:
Format in all cases: functional
Plasmodium falciparum [1] = assay: GSK_TCMDC: Inhibition of Plasmodium falciparum 3D7 in whole red blood cells, using parasite LDH activity as an index of growth. Test compounds present at 2uM
Plasmodium falciparum [2] = assay: GSK_TCMDC: Inhibition of Plasmodium falciparum Dd2 in whole red blood cells, using parasite LDH activity as an index of growth. Test compounds present at 2uM
HepG2 = assay: GSK_TCMDC: Percent inhibition of human HepG2 cell line. Test compounds present at 10uM.

Row | SMILES | Inhibition (Plasmodium falciparum [1]) [%] | Inhibition (Plasmodium falciparum [2]) [%] | Inhibition (HepG2) [%]
1 | COc1cc(CCNC(=N)/C=C/c2ccc(Cl)cc2)ccc1Cl.Cl | 100 | 16 | 68
2 | CC(=O)c1cccc2[nH]c(C(=O)NC3CCC(CCN4CCc5ccc(C#N)cc5C4)CC3)cc12.Cl (stereo not given) | 96 | 0 | 12
3 | CS(=O)(=O)NCCCNCc1cccc(-c2ccc(-c3nc4cc(C(F)(F)F)ccc4[nH]3)s2)c1.O=C(O)C(F)(F)F | 100 | 51 | 11
4 | NC1CCCN(Cc2ccc(-c3cccc(-c4nc5cc(F)ccc5[nH]4)c3)cc2)C1.O=C(O)C(F)(F)F (stereo not given) | 100 | 75 | 54
5 | CN1CCN(c2ccnc3ccc(NC(=O)Nc4c(Cl)cccc4Cl)cc23)CC1 | 96 | 12 | 11
6 | NC(=O)c1ccccc1OCC(=O)Nc1ccc(-c2cccc(-c3nc4cc(C(F)(F)F)ccc4[nH]3)c2)cc1 | 100 | 11 | 51
7 | Cc1nc2c(=O)sc3ccccc3c2n1Cc1ccccc1 | 95 | 26 | 0
8 | Cl.O=S(=O)(c1ccc(OCc2ccc(Cl)cc2)cc1)c1cc2c(cc1OCc1ccccc1)CCN(C1CCC1)CC2 | 89 | 13 | 17
9 | CN(C)CCCN1CCN(C(=O)c2cccc(-c3noc(C(F)(F)F)n3)c2)CC1 | 92 | 60 | 0
10 | O=C(NCc1ccc(F)cc1)c1ccc(N2CCN(c3ccncc3)CC2)cn1.O=C(O)C(F)(F)F | 98 | 81 | 7
